Bioassay records from PubChem.
The sample as a whole holds a higher share of hits than the screen did.
Pf Dd2 growth – inhibitors of Plasmodium falciparum Dd2 growth; P. falciparum Dd2 growth, SYBR Green, 72 h; Potency, µM (doses to about 28.9 µM), usual class: inhibitors; 120,000 compounds, 4.3% hits; AID 1347417; active means well fitted inhibition curve with a large enough effect; further: nearly all actives have a fitted effect of over 65% in size
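Infected erythrocytes (Dd2, 0.3% parasitemia, 2.5% hematocrit final) are added to compound in RPMI-1640/Albumax II medium, grown 72 h at 37C in low oxygen, then lysed with saponin/Triton-X containing SYBR Green and read by fluorescence.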
Each line names hits and unclear results; the compound was inactive in the other large screens.

CC1=C(C(=O)OC2CCCCCC2)C(c2c(F)cccc2Cl)CC(=O)N1 (stereo not drawn)	none
CCCn1c(C)cnc1CC1CCCN(C(=O)CCOC)C1 (stereo not drawn)	none
COc1ccc(C(=O)N2CCC(Cc3nc(-c4ccc(F)cc4)no3)CC2)cc1F	none
COc1ccccc1-c1[nH]ncc1CN1CCC2(CC1)CC(O)CCO2 (stereo not drawn)	none
Cc1cccc(-n2ncc(C(=O)NCc3ccccn3)c2C2CCN(C(=O)OC(C)(C)C)CC2)c1	Pf Dd2 growth 10µM
COc1cc2c(c(OC)c1)C(c1cc(OC)c(OC)c(OC)c1)CC(=O)N2 (stereo not drawn)	none
COc1ccc(Nc2c3c(nc4ccc(NC(=O)/C=C/c5cc(OC)c(OC)c(OC)c5)cc24)CCCC3)cc1OC	Pf Dd2 growth 2.51µM
Cc1cccc(CN2C(=O)c3ccccc3S(=O)(=O)c3ccc(C(=O)N4CCCC4)cc32)c1	none
O=C(c1ncn[nH]1)N1CCc2ccc(S(=O)(=O)NCC3CCCO3)cc2C1 (stereo not drawn)	none
CCOc1ccc(CN(CCc2ccc3c(c2)OCO3)Cc2ccc(C)cc2)cc1	Pf Dd2 growth 10µM
Cc1cccc(NC(=O)c2c(NC(=O)c3cccs3)sc3c2CCC(C)C3)c1 (stereo not drawn)	none
CN(C)C[C@@H]1CN(S(C)(=O)=O)C[C@H]1NC(=O)c1ccsc1	none
O=C(Nc1ccon1)[C@@H]1C[C@@H](c2ccc(F)cc2)N([S+](=O)([O-])c2ccccc2)C1	none
COc1ccc(C(=O)N2CCCOCCNC(=O)[C@@H]3CCCC[C@@H]32)cc1F	none
Cc1cn2nc(C(=O)NCc3ccccn3)cc2c(N2CCCC2)n1	none
CCc1nc2c(c(-c3ccc(OC)cc3)n1)CCN([S+](=O)([O-])c1cccs1)CC2	none
O=C1CCN(S(=O)(=O)c2ccccc2)CCCN(C(=O)Cc2cccc(F)c2)CCN1	none
Cc1ccc(CN2C(=O)[C@@H]3C[C@@H](O)CN3C3(CN(Cc4ccc(F)cc4)C3)C2=O)o1	Pf Dd2 growth 14µM
CCOc1ccc(CN2C(=O)c3ccccc3Sc3ccc(C(=O)NCc4ccc5c(c4)OCO5)cc32)cc1	Pf Dd2 growth 10µM
O=C(c1cccs1)N1CCC(O)(c2ccccc2)[C@H](N2CCCC2)C1 (stereo partly drawn)	Pf Dd2 growth 1.4µM
CC(C)C[C@@H](NC(=O)C1=C[C@@H](NC(=O)Nc2ccc(F)cc2F)[C@@H](O)[C@H](O)C1)C(N)=O	none
COc1ccc(N2CCN(C3CCCN(CC4CC4)C3)CC2)cc1 (stereo not drawn)	none
CN(C)c1nc2c(c(=O)[nH]1)CCN(Cc1ccccc1)CC2	none
CC(C)(C)C(Cn1ccnc1)NC(=O)c1cc(COc2ccc3c(c2)CCCC3)on1 (stereo not drawn)	Pf Dd2 growth 8.9µM
COc1cc(OC)c(C(=O)N2CCOCC(CO)C2)cc1OC (stereo not drawn)	none
CCN1CCN(c2ncc3c(n2)CCN(Cc2cc(Br)cs2)C3)CC1	Pf Dd2 growth 13µM
Cc1ccc2oc(-c3ccc(C)c(NC(=O)c4ccc(N5CCC(C)CC5)c([N+](=O)[O-])c4)c3)nc2c1	none
O=C(CN1CCCCCC1)NCC1Cn2cccc2C(=O)N1Cc1ccccc1 (stereo not drawn)	Pf Dd2 growth 4µM
COc1ccc(-c2nc(C3CC3)nc3c2CCN(Cc2ccc(F)cc2)CC3)cc1	Pf Dd2 growth 7.1µM
Cc1ccc(CN2CC[C@@](C)(O)[C@H](N3CCCC3)C2)o1	none
Cc1cn2nnc(C(=O)NCC3CC3)c2c(=O)[nH]1	none
O=c1[nH]c(N2CCc3ccccc3C2)nc2c1CCN(Cc1ccccc1)CC2	none
CC1=C[C@@H](CNC(=O)C2CCCCC2)[C@H](C(C)C)C[C@H]1CC(=O)NCc1cccnc1	none
O=C(c1cccc(F)c1)N1CCC(Oc2cccnc2)C1 (stereo not drawn)	none
Cc1ccc(C(=O)N2CCC3(CC2)Nc2ccccc2NC3=O)cc1O	none
CC(C)CCN1CCC(N2CCN(S(=O)(=O)c3ccc(F)cc3F)CC2)C1=O (stereo not drawn)	none
Cc1cc(C)cc(NC(=O)Cn2c(N3CCCCC3)nc(C)c(C)c2=O)c1	none
Cc1ccc(C(=O)N2CCC3(CC2)CC(CO)N(C(=O)c2ccccc2)C3)cn1 (stereo not drawn)	none
Cc1ncc2c(N3CC4CCC(C3)N4CC(F)(F)F)nc3ccccc3n12	Pf Dd2 growth 5µM
COCC1CN(C(=O)c2ocnc2C)CC12CCNCC2 (stereo not drawn)	none
O=C(NC[C@H]1Cn2c(-c3ccccc3)cnc2CO1)C1CCOCC1	none
O=c1c2sc3ccccc3c2n(Cc2cccc(C(F)(F)F)c2)c(=O)n1Cc1ccccc1	none
COc1ccc2c(c1)c(=O)c(S(=O)(=O)c1ccc(Cl)cc1)cn2C	none
COCCOC1CCN(C(=O)c2ccc3oc(-c4cccc(F)c4)nc3c2)CC1	none
Cc1nc(C(=O)N2CC(F)(F)C[C@H]2c2nnc(C3CC3)o2)co1	none
O=C(NCc1ccc2c(c1)OCO2)c1nc(-c2cccnc2)c2cnccn12	none
O=C(c1ccc(CSc2nc3ccncc3n2Cc2cccc(F)c2)cc1)N1CCCCCC1	Pf Dd2 growth 8.9µM
COc1ccccc1CNC(=O)c1cc2cn(C3CC3)cc2s1	none
CC(C)n1ccnc1CN1CCCC12CCN(c1ccc(C(F)(F)F)cn1)CC2	Pf Dd2 growth 12.6µM
Cc1noc(C)c1S(=O)(=O)N1CCC2(CC1)C(=O)N(C)c1ccccc12	Pf Dd2 growth 3.55µM
CCCCn1cc(S(=O)(=O)c2cc(C)ccc2C)c(=O)c2cc(F)c(F)cc21	none
CC(Cc1cnccn1)Nc1ccc(-c2nc(-c3cccc(Cl)c3)no2)cn1 (stereo not drawn)	none
COc1ccc(NC(=O)Cn2cc(C(=O)c3ccccc3)c(=O)c3cc(OC)ccc32)c(OC)c1	none
O=S(=O)(c1ccc(F)cc1)N1CCCC(Cc2noc(-c3cccnc3)n2)C1 (stereo not drawn)	none
O=C(C1CC=CC1)N1CCc2nn(Cc3ccccc3)c(=O)n2CC1	none
CNC(=O)c1c(NC(=O)/C=C/c2ccccc2Cl)sc2c1CCC2	none
COc1ccc(-n2nc(C3CCN(Cc4cccnc4)CC3)[nH]c2=O)cc1	none
O=C1N2CCCC2CN1C1CCN(Cc2ccccn2)CC1 (stereo not drawn)	none
O=C(Cn1cc(SCc2ccccc2F)c2ccccc21)N1CCCC1	none
CCc1c(C)nn(CC(=O)N2CCC3(CCNC(=O)CC3)CC2)c1C	none
CCCCC(=O)NC1CCN(c2cn[nH]c(=O)c2)CC1	Pf Dd2 growth 2.8µM
Cn1nccc1C(=O)N1CCC(Oc2nccnc2N2CCOCC2)C1 (stereo not drawn)	none
COc1ccc(C(=O)N2[C@@H]3CC[C@H]2CC(NC(=O)c2cnc(C)cn2)C3)cc1F (stereo partly drawn)	none
O=c1c(S(=O)(=O)c2ccc(Cl)cc2)cn(Cc2ccc(F)cc2)c2ccc(F)cc12	Pf Dd2 growth 11µM
CCCCNc1nc2c(S(=O)(=O)c3ccc(Cl)cc3)nnn2c2ccsc12	none
Cc1nc2cccnc2n1CC1CCCN(S(=O)(=O)c2ccc(F)c(F)c2)C1 (stereo not drawn)	none
CC(=O)N1CC2(CCCN(Cc3ccc(Cl)cc3)C2)Cc2ccccc21 (stereo not drawn)	none
CS(=O)(=O)c1ncc(N(Cc2ccco2)Cc2ccco2)c(C(=O)Nc2ccccc2Br)n1	none
COc1cccc(NC(=O)N2CCC[C@@H](O)[C@H](NC(=O)c3ccc(OCCN4CCCC4)cc3)C2)c1	none
CCOc1ccc(CCNC(=O)c2ccc3c(c2)N(Cc2ccccc2)C(=O)c2ccccc2S3=O)cc1OCC (stereo not drawn)	none
